Screening data from PubChem.
Shown is part of a subset that was picked to be rich in hits.
IMPase cell inh – IMPase inhibition in cells. CHO-M1 cells, IP1 accumulation, HTRF TR-FRET ratio. inhibition (IP1 accumulation), % at 46.1 µM. 120,000 tested, under 10 active. AID 901; active means well fitted curve in the direction sought with a large enough effect in the signal ratio, not every such curve was filed as active; inconclusive means small, poorly fitted or top-dose-only effect, or a change in a side signal; inactive means no such curve, though single readings can be large or run the other way; the % refers to the signal ratio;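 further: cells stimulated with carbachol in lithium chloride buffer; higher means more IMPase inhibition seen as more IP1 and lower FRET ratio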
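Cellular IMPase inhibition is scored as a rise in cytosolic IP1, detected by competitive TR-FRET between d2-labelled IP1 and a europium anti-IP1 antibody. M1-expressing CHO cells were stimulated with carbachol for 30 min at 37C, with lithium (50 mM LiCl) present in the buffer.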
PNC assembly inh – blocks assembly of the perinucleolar compartment; AID 2417; activity change (PNC), negative = inhibition, % at 10 µM; hit rate 3.1% among 140,000; PC3M PTB-GFP, PNC prevalence imaging, 16 h; active compounds read low;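 active means readout at or below -70, meaning at least 70% loss of cells showing the perinucleolar compartment, a nuclear body marking cancer cells; inconclusive means readout between -30 and a set limit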
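Compounds are pinned in duplicate onto adhered PC3M cells stably expressing GFP-tagged PTB and incubated 16 h at 37 C. Cells are then fixed, nuclei stained with Hoechst, and PNC-positive cells counted.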
IMPase Li cell – IMPase inhibition in cells with lithium potentiation. CHO-M1 cells, IP1 TR-FRET (IP-One), carbachol + lithium. Potency, µM (titrated, usually from 59.4 µM), hits mostly inhibitors. hit rate 0.35% among 210,000. AID 1457;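 further: IP1 builds up when IMPase is blocked and the TR-FRET signal falls; nearly all actives have a fitted effect of over 50% in size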
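Readout is a homogeneous TR-FRET IP1 immunoassay (Ex 320, Em 665 and 620), where raised cytosolic IP1 lowers signal. Cells were CHO-M1 treated 30 min at 37C with test compounds plus a little lithium; AC50 values came from Hill-equation fitting.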
ALOX15B inhib – inhibitors of human 15-lipoxygenase 2 (ALOX15B) | AID 881 | purified 15hLO-2, xylenol orange hydroperoxide absorbance | hit rate 0.56% among 110,000 | Potency, µM (titrated, usually from 57.1 µM), most hits filed as inhibitors; further: nearly all actives have a fitted effect of over 60% in size
Target sequence (O15296 whole entry, looked up): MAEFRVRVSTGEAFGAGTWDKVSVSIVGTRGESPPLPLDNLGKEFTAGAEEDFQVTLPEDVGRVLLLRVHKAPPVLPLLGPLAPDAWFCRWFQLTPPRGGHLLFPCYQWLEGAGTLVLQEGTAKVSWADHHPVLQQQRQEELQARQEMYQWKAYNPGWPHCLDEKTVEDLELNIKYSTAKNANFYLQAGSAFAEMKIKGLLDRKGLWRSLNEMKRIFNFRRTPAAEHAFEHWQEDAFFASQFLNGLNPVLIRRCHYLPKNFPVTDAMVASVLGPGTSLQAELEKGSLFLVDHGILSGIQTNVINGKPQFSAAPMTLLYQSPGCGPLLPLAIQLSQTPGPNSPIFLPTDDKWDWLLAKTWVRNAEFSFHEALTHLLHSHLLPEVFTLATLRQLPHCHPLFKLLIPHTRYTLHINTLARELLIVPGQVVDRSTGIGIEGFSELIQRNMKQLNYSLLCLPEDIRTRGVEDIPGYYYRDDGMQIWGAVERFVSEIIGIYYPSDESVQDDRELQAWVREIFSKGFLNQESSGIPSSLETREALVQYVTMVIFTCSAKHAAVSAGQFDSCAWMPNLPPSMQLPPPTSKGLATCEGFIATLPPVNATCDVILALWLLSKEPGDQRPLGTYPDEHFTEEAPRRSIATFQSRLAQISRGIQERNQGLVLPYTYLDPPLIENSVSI
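Enzyme 50 nM, AA 45 uM, 25 mM Hepes pH 7.5 + 0.01% Triton X-100; cpd preinc 15 min RT, rxn 90 min RT; stop/detect with 200 uM XO + 300 uM Fe(II) in 50 mM H2SO4, 30 min; A573/A405.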
12-hLO inh – 12-hLO (ALOX12) enzyme inhibition. P18054. purified 12-hLO, xylenol orange hydroperoxide absorbance. Potency, µM (doses to about 57.1 µM), usual class: inhibitors. hit rate 0.12% among 150,000. AID 1452; further: nearly all actives have a fitted effect of over 55% in size
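Hydroperoxide formation by human 12-lipoxygenase from 40 uM arachidonic acid was followed colorimetrically via ferric-xylenol orange complex, using the 573/405 nm absorbance ratio. Enzyme concentration was 150 nM, with 30 min reaction at room temperature.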
Large screens that a line does not name were inactive. Unless noted, the call rests on the fitted dose curve; in most records, active means well fitted curve in the direction sought with a large enough effect; inconclusive means small, poorly fitted or top-dose-only effect, or another doubt; inactive means no such curve, though single readings can be large; an effect the other way counts as inactive or inconclusive.

CCCCNC(=S)NCc1ccc2[nH]c(C)cc2c1	PNC assembly inh -115, 12-hLO inh inconclusive (no result: IMPase cell inh, ALOX15B inhib)
CC(=O)N(Cc1ccccc1)c1ccc(C(=O)O)cc1	PNC assembly inh -85
N#Cc1c(N)[nH]c(=S)c(C#N)c1-c1ccccc1	IMPase cell inh inconclusive, IMPase Li cell 13µM, ALOX15B inhib inconclusive
CCOc1ccccc1C(=O)NN1C(=O)CCC1=O	PNC assembly inh -114 (no result: IMPase cell inh, ALOX15B inhib)
CC[C@H](C)C(=O)O[C@H]1C[C@H](O)C=C2C=C[C@H](C)[C@H](CC[C@@H](O)C[C@@H](O)CC(=O)O)[C@H]21	none (no result: IMPase cell inh, PNC assembly inh)
CCOc1ccc(/C=C(\C#N)c2nc(-c3cc4ccccc4oc3=O)cs2)c(OCC)c1	none (no result: PNC assembly inh, IMPase Li cell, ALOX15B inhib, 12-hLO inh)
Nc1ncnc(Sc2ccc(Cl)cc2)c1[N+](=O)[O-]	PNC assembly inh -103 (no result: IMPase cell inh, ALOX15B inhib)
COC(=O)COc1ccc(S(=O)(=O)NCc2ccco2)cc1Cl	PNC assembly inh -103.1
CN(C)c1ccc(-c2nn3c(-c4ccc(Cl)cc4Cl)nnc3s2)cc1	none
O=C(CN1CCC(O)(c2ccc3c(c2)OCO3)CC1)OC1CCCCC1	PNC assembly inh -84
S=c1nc[nH]c2c1sc1nc(N3CCOCC3)c3c(c12)CCCC3	IMPase Li cell 11µM (no result: IMPase cell inh, PNC assembly inh, ALOX15B inhib, 12-hLO inh)
C=CCn1c(C)cc(C(=O)COC(=O)c2ccc3c(c2)NC(=O)CS3)c1C	PNC assembly inh -81 (no result: IMPase cell inh, ALOX15B inhib)
CCCCC/C=C\C=C\[C@H](O)CCCCCCCC(=O)O	none (no result: IMPase cell inh, PNC assembly inh, ALOX15B inhib, 12-hLO inh)
COc1ccc2c3c(cccc13)C(=O)N(O)C2=O	none (no result: IMPase cell inh, ALOX15B inhib)
COc1ccc(C2SCCN2C(=S)Nc2ccc(Cl)cc2)cc1 (stereo not given)	none (no result: ALOX15B inhib)
O=C(CNC(=O)c1ccc(F)cc1)N/N=C/c1cn[nH]c1-c1ccccc1	PNC assembly inh -90 (no result: IMPase cell inh, ALOX15B inhib)
O=S(=O)(NCc1cn2ccccc2n1)c1cc(F)ccc1F	PNC assembly inh -100 (no result: ALOX15B inhib)
Cc1cc2ccccc2n1CCNC(=O)C(C)Oc1ccccc1 (stereo not given)	PNC assembly inh -108.4
COc1cc(C(=O)/C=C/Nc2ccc(NC(C)=O)cc2)cc(OC)c1OC	PNC assembly inh -95.2 (no result: IMPase cell inh, ALOX15B inhib)
COC(=O)NC(/C=C/c1ccccc1)C(C(C)=O)C(=O)OC (stereo not given)	none (no result: IMPase cell inh, PNC assembly inh, ALOX15B inhib, 12-hLO inh)
O=S(=O)(c1ccc2c(c1)oc1ccccc12)N1CCOCC1	PNC assembly inh -80.6
N#Cc1ccccc1NC(=O)CSc1nnc(N)s1	none (no result: PNC assembly inh, IMPase Li cell, ALOX15B inhib, 12-hLO inh)
COCCn1c(C)cc(C(=O)COC(=O)c2ccc3c(c2)NC(=O)CS3)c1C	none (no result: IMPase cell inh, ALOX15B inhib)
CCOC(=O)c1cc(CC)sc1/N=C/c1c(O)ccc2ccccc12	PNC assembly inh -88 (no result: IMPase cell inh, ALOX15B inhib)
CC(=O)Nc1ccc(S(=O)(=O)NCc2ccc(C)cc2)cc1	PNC assembly inh -110
CCCCNC(=O)CSc1nc2ccccc2n1S(=O)(=O)c1ccc(Cl)cc1	PNC assembly inh -119 (no result: ALOX15B inhib)
O=C(NC(=S)N(Cc1ccccc1)c1ccccn1)C1CCCCC1	PNC assembly inh -103 (no result: IMPase cell inh, ALOX15B inhib)
COc1ccc(C2C(C#N)=C(N)Oc3cc(O)ccc32)cc1OC (stereo not given)	none
CCOC(=O)CSc1nnc(CSc2nc3ccccc3s2)n1C	PNC assembly inh -97
Cc1ccc(Cn2c3ccccc3c3cn[nH]c(=O)c32)cc1	PNC assembly inh -108.4
CCOc1ccccc1NC(=O)c1sc2nc(-c3ccc(OC)cc3)ccc2c1N	none (no result: PNC assembly inh, IMPase Li cell, ALOX15B inhib, 12-hLO inh)
CCCCOc1cccc(C(=O)Nc2sc3c(c2C(=O)OCC)CCCC3)c1	none (no result: PNC assembly inh, IMPase Li cell, ALOX15B inhib, 12-hLO inh)
Cc1ccc(NC(=O)Cn2cc(C(=O)c3ccco3)c3ccccc32)cc1C	none (no result: PNC assembly inh, IMPase Li cell, ALOX15B inhib, 12-hLO inh)
O=C(OCn1ncc(Br)c(Br)c1=O)c1ccc(F)cc1	IMPase cell inh inconclusive, IMPase Li cell 7.08µM
O=C(NCc1ccco1)c1ccc2c(=O)n(-c3ccccc3)c(=S)[nH]c2c1	IMPase Li cell 13µM
Cc1cc2nc3c(=O)[nH]c(=O)nc-3n(CC(O)C(O)C(O)COP(=O)(O)O)c2cc1C (stereo not given)	none (no result: IMPase cell inh, PNC assembly inh)
COC(=O)c1ccc2c(c1)C(C)(C)C(/C=C/c1ccccc1O)=[N+]2C	ALOX15B inhib 16µM, 12-hLO inh 14µM
Cc1c(C(=O)OC2CCC(C)CC2)[nH]c2c1C(=O)CC(c1ccccc1Cl)C2 (stereo not given)	none (no result: PNC assembly inh, IMPase Li cell, ALOX15B inhib, 12-hLO inh)
CC(C)c1ccc(C2Sc3ccccc3NC3=C2C(=O)c2ccccc23)cc1 (stereo not given)	none (no result: PNC assembly inh, IMPase Li cell, ALOX15B inhib, 12-hLO inh)
CCCCCNC1=CC(=O)CC(c2ccccc2)C1 (stereo not given)	PNC assembly inh -84
Nc1ncnc2c1ncn2[C@H]1O[C@@H](CSCC[C@@H](N)C(=O)O)[C@H](O)[C@@H]1O	none (no result: IMPase cell inh, PNC assembly inh, ALOX15B inhib, 12-hLO inh)
COc1cc(C(=O)NNC(=O)c2ccc(NC(C)=O)cc2)cc(OC)c1OC	none (no result: IMPase cell inh, PNC assembly inh, ALOX15B inhib, 12-hLO inh)
Nc1nc(Cc2ccccc2)nc(Cc2ccccc2)c1-c1ccccc1	none (no result: IMPase cell inh, PNC assembly inh)
O=C(NCc1cccs1)C1CCCN(S(=O)(=O)c2cccs2)C1 (stereo not given)	none
CC(=O)Nc1ccc(SCC(=O)Nc2cc(C(C)(C)C)nn2-c2ccccc2)cc1	PNC assembly inh -115 (no result: IMPase cell inh, ALOX15B inhib)
COC(=O)c1c(NC(=O)c2ccccc2N(C)S(=O)(=O)c2ccccc2)sc2c1CCCC2	PNC assembly inh -108 (no result: ALOX15B inhib)
Cn1cc(SCC(=O)N2CCOCC2)c2ccccc21	PNC assembly inh -108
Cc1ccc(OS(=O)(=O)c2ccccc2)c(/C=N/N=C2\NC(=O)C(C)S2)c1 (stereo not given)	PNC assembly inh -82 (no result: ALOX15B inhib)
CC(C)(CN)CN	none (no result: IMPase cell inh, PNC assembly inh)
CC1CCCN(C(=O)CSc2nnc(-c3ccc(S(=O)(=O)N4CCOCC4)cc3)n2C)C1 (stereo not given)	none
Cc1c(C(Nc2ccccn2)c2ccccc2)c(=O)n(-c2ccccc2)n1C (stereo not given)	PNC assembly inh -100 (no result: ALOX15B inhib)
O=C(CSc1nc2ccccc2n1S(=O)(=O)c1cccc([N+](=O)[O-])c1)NCCc1ccccc1	PNC assembly inh -113 (no result: IMPase cell inh, ALOX15B inhib)
CC(=O)N[C@H](Cc1c[nH]c2ccccc12)C(N)=O	none (no result: IMPase cell inh, PNC assembly inh)
